Outcome and AC50 data for 19 molecules are collected here from PubChem BioAssay (EPA / NIEHS).

One assay has as its system IYD (gene 389434). As to the kind of experiment: CCTE_GLTED_hIYD: CCTE's human Iodotyrosine Deiodinase (xIYD) Inhibition Assay, Great Lakes Toxicology and Ecology Division (GLTED) Lab (AID 2284317; active means hit-call score of the fitted dose curve at least 0.9, where 1 is the maximum;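 further: cell-free human IYD enzyme made in baculovirus insect cells; iodide freed from monoiodotyrosine measured by cerium arsenite color change at 420 nm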). In short, it runs like this: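 Human IYD expressed in a baculovirus-insect cell system was incubated 3 h with monoiodotyrosine and test chemical. Released iodide, separated on Dowex columns, was quantified by the Sandell-Kolthoff reaction at 420 nm; plates were normalized to MNT and DMSO/NaOH controls.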

The test system of another assay is TTR (gene 7276). The assay can be described thus: CCTE_GLTED_hTTR_0.5uM: CCTE's human Transthyretin (hTTR) Inhibition Assay, with 0.5uM TTR, Great Lakes Toxicology and Ecology Division (GLTED) Lab (AID 2284320). In short, it runs like this: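 Cell-free displacement assay in which human TTR at 0.5 uM was incubated with test chemical for 2 h. Displacement of the ANSA probe was read by fluorescence at 380 nm excitation/475 nm emission. Loss of signal was fitted in the positive direction versus DMSO.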

Assay [1] in a line: CCTE_Deisenroth_5AR_NBTE_donor: CCTE's 5alpha-reductase NanoBRET Target Engagement Assay […], Deisenroth Lab (AID 2284319). Particulars: actives raise or lower the signal. The procedure, abridged:
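HEK293T cells were reverse transfected with an SRD5A2-NanoLuc vector for 20 h, exposed to test chemical (8 points, 10 nM - 29.9 uM) for 3 h, then testosterone tracer for 2 h more. Donor luminescence (460 nm) was read; bidirectional fit versus DMSO.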
For orientation: BRET reads energy transfer from a luciferase to a nearby fluorophore.

Assay [2] in a line: CCTE_Deisenroth_5AR_NBTE_acceptor: CCTE's 5alpha-reductase NanoBRET Target Engagement Assay - Autofluorescence Screen, Deisenroth Lab (AID 2284321).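 Further: compound fluorescence in the acceptor channel under 460 nm excitation flags autofluorescence artifacts.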 As to conditions: actives raise or lower the signal. The procedure, abridged:
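Autofluorescence check: ToxCast chemicals, nominal 100 uM, excitation 460 nm, n=3 runs. Acceptor fluorescence endpoint, bidirectional fit relative to DMSO. Parent assay in HEK293T, 5 h post-dose.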

The next assay has as its system SRD5A2 (gene 6716). The assay can be described thus: CCTE_Deisenroth_5AR_NBTE_ratio: CCTE's 5alpha-reductase NanoBRET Target Engagement Assay - Ratio, Deisenroth Lab (AID 2284322). As to conditions: actives raise or lower the signal. In short, it runs like this: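 Reverse-transfect HEK293T with pNLF1-C-SRD5A2, express 20 h. Pre-incubate cells with chemical 3 h (8-point series, 10 nM - 29.9 uM, duplicate). Add testosterone tracer, 2 h more. Add substrate/inhibitor, read donor and acceptor emission.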

The nature of assay [3]: CCTE_Mundy_HCI_iCellGluta_NOG_NeuriteLength: CCTE's Neurite Outgrowth Assay in iCellGluta cells for Neurite Length, Mundy Lab (AID 2284318; active means hit-call score of the fitted dose curve at least 0.9, where 1 is the maximum). In short, it runs like this:
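Automated high-content imaging of betaIII-tubulin (Alexa Fluor-488) and Hoechst-stained cells gave neurite length, normalized to the DMSO baseline.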

The nature of assay [4]: IUF_NPC2-5_viability_120hr: Viability Assessment at 120 hours in the Leibniz Research Institute for Environmental Medicine (IUF) Neural Progenitor Cell Migration and Differentiation Assay (NPC2-5) (AID 2284312). The procedure, abridged: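 Alamar blue resorufin fluorescence read after 5 days of differentiation, with compound present from day 0 and replenished at day 3. Primary hNPC spheres on laminin-coated plates, 37C; seven concentrations plus solvent control, fitted against DMSO.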

The nature of assay [5]: VALA_TUBHUV_Agonist_CellCount: Viability Assessment in the VALA Sciences human Umbilical Vein Endothelial Tubule Formation (TUBHUV) Agonism Assay (AID 2284309; active means hit-call score of the fitted dose curve at least 0.9, where 1 is the maximum). In short, it runs like this:
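HUVEC co-cultured 1:3 with HDF for 3 days in 10 ng/ml VEGF, then compounds added in VEGF medium for a further 3 days (72 h). Nuclear-stain/CD31 imaging cell count. Positive-direction fit versus 0.1% DMSO vehicle.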

Assay [6] in a line: VALA_TUBIPS_Antagonist_TubuleLength: VALA Sciences human iPS-derived Endothelial Tubule Formation (TUBIPS) Antagonist Assay (AID 2284313; active means hit-call score of the fitted dose curve at least 0.9, where 1 is the maximum). In short, it runs like this:
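Cells grown 3 days with 10 ng/ml VEGF, then exposed to compounds in VEGF medium for another 3 days. After fixation, nuclear stain and CD31 immunofluorescence imaging gave mean total tubule length against 0.1% DMSO; suramin (100 uM) inhibition control.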

A short description of assay [7]: VALA_TUBHUV_Antagonist_TubuleLength: VALA Sciences human Umbilical Vein Endothelial Tubule Formation (TUBHUV) Antagonism Assay (AID 2284325; active means hit-call score of the fitted dose curve at least 0.9, where 1 is the maximum). In short, it runs like this:
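HUVEC–HDF co-culture (1:3) pre-grown 3 days with 10 ng/ml VEGF, then 3 days with compound plus VEGF. Fixed, nuclear and CD31 stained; total tubule length by imaging versus 0.1% DMSO; suramin 100 uM positive control.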

Where “and” joins values, the source holds several entries; their conditions need not be identical. Equal values may be shown once. Inconclusive results are not listed. Calls of active or inactive are those of the source. How the source made its calls, unless noted: active means hit-call score of the fitted dose curve at least 0.9, where 1 is the maximum; inactive means score below 0.9.

Regarding `CC#Cc1cc(C)nc(Nc2ccccc2)n1`, the molecule was called inactive with IYD (gene 389434).

Regarding `O=C(O)C(F)(F)C(F)(F)C(F)(F)C(F)(F)C(F)(F)F`, the AC50 (commonly the concentration giving half of the maximal activity seen) in the assay with TTR (gene 7276) was 1460 nM (active).

Regarding `Clc1ccc(C(c2ccccc2Cl)C(Cl)(Cl)Cl)cc1` (centres undefined), the molecule was called inactive in [1] and in assay [2]. Besides, the AC50 in the assay on SRD5A2 (gene 6716) was 50 µM (active).

As to `Cc1cc(-c2ccc(N)c(C)c2)ccc1N`, the molecule was classed as inactive in assay [1] and in [2]. Also, in the assay on SRD5A2 (gene 6716), the AC50 was 50 µM (active).

On to `CC(C)(c1ccccc1)c1ccc(O)cc1`, for which the molecule was called inactive (in [1]; in assay [2]; in the assay on SRD5A2 (gene 6716)).

On to `COc1ccc(O)c(C(C)(C)C)c1`, for which the outcome in assay [3] was inactive.

As to `NS(=O)(=O)C(F)(F)C(F)(F)C(F)(F)C(F)(F)C(F)(F)C(F)(F)C(F)(F)C(F)(F)F`, the AC50 with IYD (gene 389434) was 46.1 µM (active); with TTR (gene 7276), 807 nM (active). Moreover, in assay [3], the molecule was called inactive.

Consider `O=S(=O)(O)C(F)(F)C(F)(F)C(F)(F)C(F)(F)F`, for which the call in assay [4] and in assay [3] was inactive. Also, the AC50 in the assay on TTR (gene 7276) is 788 nM (active).

Take `CO/C=C(/C(=O)OC)c1ccccc1COc1cccc(C(F)(F)F)n1`: the values for the AC50 in assay [4] and in [3] were 6.8 µM (active) and 5.9 µM (active), respectively.

Regarding `C=CC(N)=O`, in assay [4], the outcome was inactive.

Take `Oc1ccc(C(c2ccc(O)cc2)(C(F)(F)F)C(F)(F)F)cc1`: in [5], the AC50 was 65.5 µM (active). Moreover, the molecule was called inactive in [6] and in assay [7].

As for `CCC(C)c1cc([N+](=O)[O-])cc([N+](=O)[O-])c1O` (centres undefined), the AC50 in [1] is 29.4 µM (active); in [2] it was 9.91 µM (active); in the assay on SRD5A2 (gene 6716), 53.3 µM (active).

For `O=C(O)C(F)(F)C(F)(F)C(F)(F)C(F)(F)C(F)(F)C(F)(F)C(F)(F)C(F)(F)C(F)(F)F`, the AC50 was 95.5 µM (active) and 50.9 µM (active) with IYD (gene 389434); 721 nM (active) with TTR (gene 7276).

Regarding `ClC(Cl)=C(c1ccc(Cl)cc1)c1ccc(Cl)cc1`, the result (in [1]; in [2]; in the assay on SRD5A2 (gene 6716)) was inactive.

Regarding `CCOP(=S)(OCC)SCSC(C)(C)C`, the outcome in assay [4] and in [3] was inactive.

With `CCCCCCCCCc1ccc(O)cc1`, the concentration at half-maximal activity (AC50) in the assay with IYD (gene 389434) is 24.1 µM (active).

Regarding `O=S(=O)(O)C(F)(F)C(F)(F)C(F)(F)C(F)(F)C(F)(F)C(F)(F)F`, the outcome in assay [4] and in assay [3] was inactive. The AC50 in the assay on TTR (gene 7276) is 455 nM (active) and 190 nM (active).

For `O=C(O)C(F)(F)C(F)(F)C(F)(F)C(F)(F)C(F)(F)C(F)(F)C(F)(F)C(F)(F)F`, the figures for the AC50 in the assay with IYD (gene 389434) and in the assay with TTR (gene 7276) were 91.2 µM (active) and 435 nM (active), respectively.

As for `CCCCCCCCCC[N+](C)(C)CCCCCCCCCC`, the half-maximal activity concentration (AC50) is 63.9 µM (active) in the assay on IYD (gene 389434), 5.89 µM (active) in assay [1], 4.7 µM (active) in assay [2] and 10.3 µM (active) in the assay on SRD5A2 (gene 6716).
